PrPC TRFRET – cell surface PrPC inhibition, primary TR-FRET screen; hit rate 0.43% among 370,000; inhibition, % at 13.8 µM; P04156; AID 720596; TR-FRET read-out; in the data active = inhibition above about 24%; note: 0% = median of the test wells and 100% = reference compound wells
3CLpro inhibitor – SARS-CoV 3CLpro protease inhibition | P0C6X7 | recombinant SARS-CoV 3CLpro, quenched FRET peptide cleavage | inhibition, % at 6 µM | hit rate 0.14% among 290,000; in the data active = inhibition above about 12%
BH1578 lux ind – inducers of Vibrio cholerae quorum light production without autoinducers; V. cholerae BH1578 lux reporter, luminescence, 6 h; activation, % at 18.7 µM; hit rate 0.16% among 350,000; in the data active = activation mostly above about 9.7%, no sharp cut-off
GDH-TPI inh – counter-screen for M. tuberculosis FBA inhibitors: GDH-TPI coupled enzymes; GDH-TPI coupled enzyme counterscreen, NADH absorbance; inhibition, % at 4.8 µM; hit rate 1.2% among 360,000; AID 588335; in the data active = inhibition above about 30%;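 note: 0% = DMSO wells and 100% = wells lacking the enzyme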
FBA Mtb inh – inhibitors of M. tuberculosis fructose-bisphosphate aldolase; inhibition, % at 1 µM; AID 588726; hit rate 2.3% among 360,000; P9WQA3; purified M. tuberculosis FBA, fluorescence read-out; in the data active = inhibition above about 27%;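 note: 0% = vehicle and 100% = reference inhibitor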
Target sequence (P9WQA3 whole entry, looked up): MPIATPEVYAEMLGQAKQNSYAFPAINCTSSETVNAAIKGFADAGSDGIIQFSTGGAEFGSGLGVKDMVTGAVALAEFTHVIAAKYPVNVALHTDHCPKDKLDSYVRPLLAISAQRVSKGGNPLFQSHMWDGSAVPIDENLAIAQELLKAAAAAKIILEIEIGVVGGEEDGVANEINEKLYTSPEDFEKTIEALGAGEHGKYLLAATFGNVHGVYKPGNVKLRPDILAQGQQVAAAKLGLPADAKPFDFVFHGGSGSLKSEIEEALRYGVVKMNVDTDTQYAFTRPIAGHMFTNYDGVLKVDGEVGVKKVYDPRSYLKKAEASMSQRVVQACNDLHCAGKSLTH
* hit, by the source's call. An excerpt weighted towards active compounds, which were near 3.9% of everything screened.

COc1cccc(-n2c(C)nc3cc(C(=O)O)ccc32)c1 was read as PrPC TRFRET 1.8, 3CLpro inhibitor -0.1, BH1578 lux ind -5.0, GDH-TPI inh -10.2 and FBA Mtb inh 0.1.
c1ccc(-c2nc3c(ccc4ccccc43)[nH]2)nc1 was read as PrPC TRFRET 0.0, 3CLpro inhibitor -0.1, BH1578 lux ind -0.6, GDH-TPI inh 33.3* and FBA Mtb inh 15.5.
For S=c1[nH]nc(-c2n[nH]c3c2CCC3)n1N=Cc1c[nH]c2ccccc12 the results were PrPC TRFRET 6.1.
CCOC(=O)/C(=N\Nc1ccccc1)S(=O)(=O)c1ccccc1 was read as PrPC TRFRET 4.9, 3CLpro inhibitor -2.5, BH1578 lux ind -0.2, GDH-TPI inh 31.0* and FBA Mtb inh -2.3.
CC(C)N1CCc2c(sc(NC(=O)c3ccc(C(=O)c4ccccc4)cc3)c2C(N)=O)C1 was read as PrPC TRFRET -18.5, 3CLpro inhibitor -2.7, BH1578 lux ind -0.3, GDH-TPI inh 7.9 and FBA Mtb inh -2.6.
For CCCN1CCCCC(NC(=O)c2ccc(-c3ccccc3)cc2)C1=O (stereo unspecified) the results were PrPC TRFRET -3.4.
For COc1cccc(NC(=O)c2ccc(NS(=O)(=O)c3cccs3)cc2)c1 the results were PrPC TRFRET 1.0, BH1578 lux ind inactive, GDH-TPI inh 18.1 and FBA Mtb inh -0.2.
Screening Cc1cc(OCC(=O)NCC2CCC(C(=O)O)CC2)c2c(C)c(C)c(=O)oc2c1 (stereo unspecified) returned PrPC TRFRET 8.8, 3CLpro inhibitor 0.2, BH1578 lux ind -0.4, GDH-TPI inh 5.9 and FBA Mtb inh 21.1.
For O=C(OCC(=O)N1CCOCC1)c1cc(F)c(F)cc1Cl the results were PrPC TRFRET 3.1, 3CLpro inhibitor -3.9, BH1578 lux ind -0.9, GDH-TPI inh -4.5 and FBA Mtb inh 1.8.
Screening COCCNC(=S)N/N=C(\C)c1ccc(Cl)s1 returned PrPC TRFRET -4.8, 3CLpro inhibitor -0.1, BH1578 lux ind -0.5, GDH-TPI inh 45.2* and FBA Mtb inh 1.2.
`Cc1ccc(CCNC(=O)C2CCCN(S(=O)(=O)c3c(C)noc3/C=C/N(C)C)C2)cc1` (stereo unspecified) gave PrPC TRFRET -1.1, 3CLpro inhibitor 4.1, BH1578 lux ind -0.2, GDH-TPI inh 53.1* and FBA Mtb inh -2.2.
For O=C(OCC(=O)N1CCN(C(=O)c2ccco2)CC1)c1ccccc1NCCO the results were PrPC TRFRET -2.8, BH1578 lux ind -1.1, GDH-TPI inh 7.6 and FBA Mtb inh 123.7*.
`Cc1cc(C)nc(N/N=C/c2ccco2)n1` gave PrPC TRFRET -0.1, 3CLpro inhibitor 2.3, BH1578 lux ind inactive, GDH-TPI inh 31.5* and FBA Mtb inh -2.4.
For Cc1cccc(NC(=O)c2cnc3scc(C)n3c2=O)c1 the results were PrPC TRFRET 10.0, 3CLpro inhibitor 1.1, BH1578 lux ind -0.1, GDH-TPI inh -4.3 and FBA Mtb inh -0.2.
Cc1ccc(C(=O)C(NC(=O)c2ccco2)Nc2sc3c(c2C(N)=O)CCCC3)cc1 (stereo unspecified) was read as 3CLpro inhibitor 1.7.
Screening COc1ccc(C2C(C#N)=C(N)Oc3c2c(C)nn3-c2ccccc2)cc1Cn1nc(C)c([N+](=O)[O-])c1C (stereo unspecified) returned PrPC TRFRET -2.4, 3CLpro inhibitor 1.8, BH1578 lux ind inactive, GDH-TPI inh 19.9 and FBA Mtb inh -0.1.
`Cc1cc(-c2ccccc2)c2ccc(NC(=O)C(C)(C)C)nc2n1` gave PrPC TRFRET 10.1, 3CLpro inhibitor -1.3, BH1578 lux ind -0.8, GDH-TPI inh 45.5* and FBA Mtb inh 13.9.
For CN1C2=N[C@@H](c3ccc4ccccc4c3)CC(=O)N2/C(=C\c2ccccc2)[C@H]1c1ccccc1 the results were PrPC TRFRET 11.8.
O=C(Nc1nccs1)c1cnc2sccn2c1=O was read as PrPC TRFRET -5.7, BH1578 lux ind 0.1, GDH-TPI inh 44.8* and FBA Mtb inh 0.5.
COc1ccc(C2CC(c3cccs3)n3nc(N)nc3N2)cc1 (stereo unspecified) was read as PrPC TRFRET -34.3, 3CLpro inhibitor -4.0, BH1578 lux ind -0.4, GDH-TPI inh 23.8 and FBA Mtb inh 134.6*.
`Cc1cc(=O)oc2cc(OCCSCCN3CCCCC3)ccc12` gave PrPC TRFRET -10.8, 3CLpro inhibitor 0.8, BH1578 lux ind -0.2, GDH-TPI inh 36.0* and FBA Mtb inh 26.3.
For C/C(=C\C(=O)c1ccccc1)NCc1ccc(F)cc1 the results were PrPC TRFRET -2.4, 3CLpro inhibitor -0.3, BH1578 lux ind -0.5, GDH-TPI inh 31.3* and FBA Mtb inh 3.0.
Screening COC(=O)c1ccc2nc(-c3cccc(Br)c3)c(Cc3cccc(Cl)c3)n2c1 returned PrPC TRFRET 2.9.
Screening Oc1oc(-c2ccccc2)nc1C=NCc1ccccc1 returned PrPC TRFRET 1.9, 3CLpro inhibitor -2.8, BH1578 lux ind inactive, GDH-TPI inh 49.4* and FBA Mtb inh -4.1.
For COc1ccc(Cl)cc1C=CC=NNS(=O)(=O)c1ccc(C)cc1 the results were PrPC TRFRET 8.8, BH1578 lux ind -1.0, GDH-TPI inh 37.1* and FBA Mtb inh 0.0.
Screening CCC(C)NC(=O)CSc1nnc(-c2cc(-c3ccc(C)cc3)nc3ccccc23)n1N (stereo unspecified) returned PrPC TRFRET -9.4, 3CLpro inhibitor -7.1, BH1578 lux ind 40.4*, GDH-TPI inh 6.0 and FBA Mtb inh 25.6.
Screening O=C(c1ccccc1)N1CCN(C(=O)N2CCOCC2)CC1 returned PrPC TRFRET -4.0, 3CLpro inhibitor 3.5, BH1578 lux ind inactive, GDH-TPI inh 1.4 and FBA Mtb inh -3.5.
Screening O=C(NCc1cccs1)c1cc2c(s1)-c1ccccc1OC2 returned PrPC TRFRET -3.5, 3CLpro inhibitor 1.1, GDH-TPI inh 21.6 and FBA Mtb inh active.
`CN(C)c1ccc(C(=O)Nc2ccc(S(=O)(=O)NC3=NCCCCC3)cc2)cc1` gave PrPC TRFRET -7.2, 3CLpro inhibitor -0.5, BH1578 lux ind -0.1, GDH-TPI inh 32.5* and FBA Mtb inh -0.6.
Screening CCN(CC)c1c([N+](=O)[O-])c(=O)n(C)c2ccccc12 returned PrPC TRFRET -0.5, 3CLpro inhibitor 2.1, BH1578 lux ind -0.5, GDH-TPI inh 8.9 and FBA Mtb inh -1.3.
Screening CCOC(=O)c1[nH]ncc1CN1CCc2ccc(NC(=O)C3CCCO3)cc2C1 (stereo unspecified) returned PrPC TRFRET 3.4, 3CLpro inhibitor -3.3, BH1578 lux ind -0.1, GDH-TPI inh 5.8 and FBA Mtb inh 0.9.
Screening O=[N+]([O-])c1c(Nc2ccccc2O)cc(N2CCOCC2)c2nonc12 returned PrPC TRFRET -16.2, 3CLpro inhibitor 0.9, BH1578 lux ind 3.7, GDH-TPI inh 32.5* and FBA Mtb inh -15.4.
`COc1cc(/C=N/NC(=O)c2ccncc2)cc(OC)c1OC` gave PrPC TRFRET -0.1, 3CLpro inhibitor -10.4, BH1578 lux ind 0.0, GDH-TPI inh 9.4 and FBA Mtb inh 0.6.
COc1ccc(NC(=O)/C=C/c2c(Cl)nc3ccccn23)cc1 was read as PrPC TRFRET -8.1, 3CLpro inhibitor -3.1, BH1578 lux ind -2.2, GDH-TPI inh 23.4 and FBA Mtb inh -4.2.

Compound activity: PubChem BioAssay, several laboratories
